MCF10A rereplic: DNA re-replication induction in MCF 10a cells. Potency, µM (series often up to 46.1 µM), for the others: top-dose activity, positive = re-replication, actives largely listed as activators. MCF 10A DNA re-replication, Hoechst nuclear intensity, 48 h. 350,000 tested, 2.9% active; also: % of control where 0% means no effect; nearly all actives have a fitted effect of over 50% in size
SW480 rereplic: inducers of DNA re-replication in SW480 colon cancer cells; SW480 DNA re-replication, Hoechst DNA content imaging, 48 h; Potency, µM (doses to about 46.1 µM), without a hit: top-dose re-replication activation, usual class: activators; 340,000 tested, 1.8% active; AID 624297; also: % of control where 0% means no effect; nearly all actives have a fitted effect of over 55% in size
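SW480 cells exposed to compounds for 48 hr at 37 C, 5% CO2, then Hoechst-stained 40 min. Nuclear DNA content imaged by fluorescence scanning (405 nm excitation, 500-530 nm emission); re-replication scored as increased high-intensity nuclei.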
HT1080 IDH1KD tx: kills HT-1080 cells with IDH1 knockdown; HT-1080 IDH1 knockdown viability, ATP luminescence, 48 h; Potency, µM (top dose mostly 46.1 µM), for the others: at the highest dose activity, negative = toxicity, hits mostly cytotoxic; 360,000 tested, 2% active; AID 686971;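 also: 0% = DMSO wells and -100% = cell-free medium wells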
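Luminescent ATP read-out (CellTiter-Glo, 10 min at room temperature) after 48 h compound exposure at 37 °C gave viability of IDH1-knockdown HT-1080 cells. Activity was normalised to DMSO and cell-free wells, then fitted as concentration-response curves.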
KB-3-1 cytotox: KB-3-1 parental cell cytotoxicity; KB-3-1 viability, CellTiter-Glo ATP luminescence, 72 h; Potency, µM (doses to about 46.1 µM), usual class: cytotoxic; 400,000 tested, 1.4% active; also: % is scaled to controls: 0 for no effect and ±100 for the full control effect; nearly all actives have a fitted effect of over 60% in size
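Here the drug-naive KB-3-1 line serves as comparator for MDR sub-line selectivity; cells received compound titrations, 72 h at 37 °C, then CellTiter-Glo readout.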
KB-V1 MDR tox: kills drug-selected multidrug resistant KB-V1 cells; KB-V1 MDR cells viability, CellTiter-Glo, 72 h; Potency, µM (highest dose often 46.1 µM), usual class: cytotoxic; 400,000 tested, 3.4% active; AID 1347076; also: % is scaled to controls: 0 for no effect and ±100 for the full control effect; nearly all actives have a fitted effect of over 60% in size
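Drug-selected KB-V1 cells, grown in DMEM lacking phenol red with 10% FBS, receive compound titrations; after three days at 37 degrees C, surviving cell ATP is quantified by CellTiter-Glo luminescence and responses normalized and curve-fitted.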
HT1080NT lethal: kills 2HG-producing HT-1080-NT fibrosarcoma cells | HT-1080-NT fibrosarcoma viability, CellTiter-Glo ATP luminescence, 48 h | 360,000 tested, 1.6% active | Potency, µM (doses to about 46.1 µM), inactives show top-dose activity, negative = less viability, most hits filed as cytotoxic;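 also: NT is the 2HG producing partner of a matched IDH1 knockdown line; 0% = DMSO-treated cells and -100% = media-only wells without cells; nearly all actives have a fitted effect of over 55% in size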
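Toxicity toward the 2HG-producing NT line was scored as %Activity, normalised to DMSO and no-cell wells, from CellTiter-Glo luminescence after 48 hours' treatment.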
An asterisk follows results filed as active; i = inactive; ? = inconclusive; nt = not tested or not shown; [ ] = dose if it differs, or a comment. Hits are enriched below; roughly 8% of the tested compounds scored in any of these assays. Calls follow the shape of the dose curve; as a rule, active = well fitted curve in the direction sought with a large enough effect; inconclusive = small, poorly fitted or top-dose-only effect, or another doubt; inactive = no such curve, though single readings can be large; an effect the other way counts as inactive or inconclusive. Potency is read from the fitted curve at half-maximal effect.

SMILES	MCF10A rereplic	SW480 rereplic	HT1080 IDH1KD tx	KB-3-1 cytotox	KB-V1 MDR tox	HT1080NT lethal
COc1ccc(/C=C/C(=O)c2ccccc2)c(OC)c1	-1.2%	?	?	i	?	?
CC(=O)c1cccc(NS(=O)(=O)c2ccc(-c3cnc(C4CC4)o3)cc2)c1	19.8%	1.0%	?	?	?	20.6µM*
CC(=O)N1CCc2c(sc3c2c(=O)n(CCc2ccccc2)c(=O)n3Cc2cccc(C)c2)C1	nt	nt	nt	i	i	nt
Cc1ccc(CNC(=O)CSc2nc3c(sc4ccccc43)c(=O)n2CCCOC(C)C)cc1	nt	nt	nt	i	i	nt
O=C1/C(=C/c2ccncc2)SC(=S)N1C1CCS(=O)(=O)C1 (stereo not given)	20.6µM*	21.0%	-29.3%	?	?	?
CCN1CCN(c2cc(C(C)(C)C)nc3c(-c4ccccc4)c(C)nn23)CC1	?	6.51µM*	12.6µM*	i	i	?
COc1ccc(C(CNC(=O)C(CCSC)NC(=O)c2ccccc2Cl)N2CCCCC2)cc1 (stereo not given)	3.1%	-0.4%	-2.3%	i	23.1µM*	-2.6%
O=C(NCc1cccnc1)c1cccc(NS(=O)(=O)c2ccc(Br)cc2)c1	0.651µM*	9.2µM*	3.26µM*	5.8µM*	i	4.61µM*
O=C(Nc1nc(-c2cccs2)c(-c2cccs2)s1)C1(c2ccccc2)CC1	20.6µM*	5.5%	-10.8%	i	18.4µM*	0.0%
Nc1c(C(=O)Nc2ccc3c(c2)OCCO3)nnn1Cc1ccc(Br)cc1	-1.0%	5.1%	-11.9%	i	i	-11.4%
CCOC(=O)N1CCN(C(=O)c2ccc(N(Cc3ccc(Cl)cc3)S(C)(=O)=O)cc2)CC1	5.2%	1.0%	-5.1%	i	i	3.8%
CCN(CC)CCCNC(=O)c1oc2ccc(S(=O)(=O)N3CC(C)CC(C)C3)cc2c1C (stereo not given)	35.9%	?	25.9µM*	i	?	?
COc1ccc(NC(=O)CN2CCc3ccccc3C2)cc1S(=O)(=O)N1CCOCC1	0.9%	0.1%	-8.4%	i	i	-12.8%
Cc1cccc(C(=O)Nc2ccccc2SCC(=O)Nc2ccc(C)c(Cl)c2)c1	?	?	?	11.6µM*	?	-20.3%
COCCOC(=O)c1[nH]c2c(c1C)C(=O)CC(c1ccccc1)C2 (stereo not given)	5.8µM*	7.31µM*	1.3µM*	0.92µM*	0.731µM*	1.64µM*
O=C(Cn1c(=O)n(-c2ccc(F)cc2)c(=O)c2sc3ccccc3c21)NC1CCCCC1	nt	nt	nt	i	?	nt
CC(C)(C)NCCOCCOc1ccccc1-c1ccccc1	1.5%	-5.0%	-2.1%	i	23.1µM*	0.3%
S=C(Nc1ccccc1)N1CCn2cccc2C1c1cccnc1 (stereo not given)	-4.9%	-7.7%	-1.3%	i	16.4µM*	4.5%
O=C(N1CCN(c2cccc(Cl)c2)CC1)C1(c2cccs2)CCOCC1	8.2%	-189.3%	-0.3%	?	4.61µM*	1.7%
COc1ccc(-c2nc3c4ccccc4n(CC(=O)Nc4cc(F)ccc4F)c(=O)n3n2)cc1	nt	nt	nt	i	i	nt
COc1cc(NC(=O)CC(C)S(=O)(=O)c2cc3c4c(c2)CCN4C(=O)CC3)cc(OC)c1 (stereo not given)	nt	nt	nt	i	?	nt
COc1cc(/C=N/NC(=O)c2cc(C34CC5CC(CC(C5)C3)C4)[nH]n2)ccc1O	1.3µM*	-0.3%	-11.1%	i	i	-14.1%
COc1cc(Nc2ccc(S(=O)(=O)N3CCN(C)CC3)cc2[N+](=O)[O-])cc(OC)c1	1.6%	3.26µM*	-9.1%	i	i	-19.5%
CN1CCN(c2nc(-c3ccccc3)cc(C(F)(F)F)n2)CC1	17.1%	-12.8%	-6.9%	i	i	-13.1%
CCCCn1cnc2c(sc3nc4c(cc32)CSC(C)(C)C4)c1=O	4.6%	-7.2%	-3.6%	i	20.6µM*	-4.0%
SMILES	MCF10A rereplic	SW480 rereplic	HT1080 IDH1KD tx	KB-3-1 cytotox	KB-V1 MDR tox	HT1080NT lethal
Cc1ccc(S(=O)(=O)N(C)C)cc1NC(=O)C(C)Sc1ccccc1 (stereo not given)	19.3%	-5.4%	-3.5%	i	i	-4.9%
CCOc1ccc(S(=O)(=O)N2CCCCC2)cc1NC(=O)Cc1cccs1	0.9%	-2.1%	-2.7%	i	23.1µM*	-4.5%
COCCCNC(=O)Cn1nc(N2CCN(c3ccccc3)CC2)ccc1=O	nt	nt	nt	i	i	nt
N#C/C(=C\c1ccc(Cl)cc1)c1nc(-c2ccco2)cs1	11.8%	2.3%	16.6%	i	i	7.6%
Cc1ccc2[nH]c(CN3CCC(CO)(CC4CCCCO4)CC3)c(C)c2c1 (stereo not given)	2.6%	1.6%	13µM*	i	?	?
O=C(O)[C@H](O)[C@@H](O)[C@H](O)[C@H](O)CO	3.5%	-0.6%	nt	nt	nt	nt
Cc1ccc(-c2nnc(NCc3nc4ccccc4[nH]3)c3ccccc23)cc1S(=O)(=O)N1CCCCC1	?	3.6%	3.5%	i	i	-4.1%
COc1ccc(OCCN2C(=O)c3ccccc3C2=O)cc1	-1.0%	-3.4%	14.8%	i	i	15.0%
COc1ccc(N=Nc2ccc(O)c3ncccc23)cc1	20.0%	?	4.61µM*	i	i	?
CNC(=O)C1CCC(Cn2c(=O)c3sccc3n(CC(=O)Nc3ccc(C)c(F)c3)c2=O)CC1 (stereo not given)	nt	nt	nt	i	?	nt
COc1ccccc1S(=O)(=O)Cc1ccc(C(=O)NC2CCCCC2)o1	-5.1%	0.0%	3.4%	i	14.6µM*	9.9%
Cc1ccc(-c2nnn(CC(=O)N(c3cccc(F)c3)C(C(=O)NC3CCCC3)c3ccco3)n2)o1 (stereo not given)	5.9%	18.1%	2.82µM*	i	i	?
O=C(c1cccc(S(=O)(=O)N2CCN(c3ccc(F)cc3)CC2)c1)N1CCCC(C(F)(F)F)C1 (stereo not given)	5.2%	?	?	?	?	16.4µM*
CCC(C)(C)n1nnnc1C(c1ccc(C)cc1)N(Cc1ccco1)Cc1cccs1 (stereo not given)	?	11.1%[9.22 µM]	?	?	11.2µM*	-12.0%
Cc1cc(-c2cccnc2)c(C#N)c(SCc2cccc(F)c2)n1	-1.1%	0.3%	?	i	11.6µM*	-13.1%
O=C(CC1(O)C(=O)N(Cc2ccccc2Cl)c2ccccc21)c1ccco1 (stereo not given)	?	18.4µM*	2.8%	?	?	1.0%
CCCCN(CCCC)CC(O)c1cc(Cl)cc2c1-c1ccc(Cl)cc1C2=Cc1ccc(Cl)cc1 (stereo not given)	nt	nt	nt	?	20.6µM*	nt

Compound activity as filed in PubChem BioAssay.
